Giardia kill = Giardia lamblia killing; 0.15% of 340,000 active; activity change, % at 7.66 µM, hits read low; Giardia lamblia trophozoite viability; in the data active means activity change below about -80%; inconclusive means between about -30% and that limit;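 further: parasites exposed to compound for two days anaerobically before the ATP read; on the % scale 0 is the no-effect control and ±100 the full control effect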
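Viability, read as ATP luminescence: trophozoites at 100 cells/well, compound added, 48 hrs anaerobic at 37 deg C, then 15-30 min room-temperature development before reading.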
ATXN2 expr inh = inhibitors of ATXN2 expression. HEK-293 ATXN2-luciferase reporter, luminescence, 24 h. Potency, µM (titrated, usually from 57 µM), for the others: top-dose activity change, negative = inhibition, hits mostly inhibitors. 0.72% of 360,000 active. AID 1745845; further: potency means the concentration at half of the fitted maximal effect; on the % scale 0 is the no-effect control and ±100 the full control effect; nearly all actives have a fitted effect of over 55% in size
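ATXN2-luciferase reporter cells (luciferase flanked by upstream and downstream ATXN2 gene portions) were treated 24 h at 37 °C with compounds at up to 57 uM. SteadyGlo luminescence gave expression; GF-AFC fluorescence gave viability.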
TGFb inhibitor = blocks TGF-b signaling | HepG2 CAGA-GFP TGF-b/SMAD3 reporter, GFP fluorescence, 18 h; TGF-beta stimulated, 500 pg/mL final | Potency, µM (titrated, usually from 46.1 µM), for inactives: top-dose activity, negative = inhibition, actives largely listed as inhibitors | 1.2% of 410,000 active; further: potency means the concentration at half of the fitted maximal effect; on the % scale 0 is the no-effect control and ±100 the full control effect; nearly all actives have a fitted effect of over 65% in size
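Using HEPG2 CAGA-GFP reporter cells at 1000 cells/well, we pinned test compounds, stimulated with recombinant TGF-beta (500 pg/mL final) and measured total well GFP after 18 h.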
HepG2 tox-1 = HepG2 cytotoxicity, counter-screen for TGF-b inhibitors; 0.76% of 410,000 active; HepG2 CAGA-GFP viability, ATP luminescence, 18 h; Potency, µM (titrated, usually from 46.1 µM), without a hit: at the highest dose activity change, negative = cytotoxicity, most hits filed as cytotoxic; further: potency means the concentration at half of the fitted maximal effect
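HepG2 CAGA-GFP cells (1000/well, DMEM with 1% FBS) received compound, then TGF-beta at 500 pg/mL final, and were incubated 18 hours at 37 degrees C. Viability was read by CellTiter-Glo luminescence. Media-only wells were set as complete cell-killing and DMSO as no toxicity.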
ATXN viability = reduces viability in counter-screen for ATXN expression inhibitors. Potency, µM (series often up to 56.7 µM), usual class: cytotoxic. AID 651635. S2 cells (HEK-293 line with an ATXN2-luciferase reporter) viability, CellTiter-Fluor protease fluorescence, 24 h. 0.49% of 400,000 active; further: potency means the concentration at half of the fitted maximal effect; nearly all actives have a fitted effect of over 40% in size
uPA surface inh = inhibitors of cell surface uPA generation; 0.31% of 330,000 active; AID 540303; Potency, µM (titrated, usually from 38.3 µM), without a hit: at the top dose activity change, negative = inhibition, most hits filed as inhibitors; cell surface uPA generation assay, qHTS; active means well fitted inhibition curve with a large enough effect; inconclusive means small, poorly fitted or top-dose-only effect; inactive means no such curve, though single readings can be large or run the other way; tested in mouse RAW 264.7 cells; further: potency means the concentration at half of the fitted maximal effect; on the % scale 0 is the no-effect control and ±100 the full control effect; nearly all actives have a fitted effect of over 55% in size
TGFb confirm = confirmation of TGF-b signaling inhibitors in HepG2 reporter cells; 63% of 1,600 active; shares compounds with TGFb inhibitor; HepG2 CAGA-GFP TGF-b reporter, GFP fluorescence, 18 h; cells stimulated with TGF-beta, 500 pg/mL; Potency, µM (highest dose often 46.1 µM), without a hit: at the highest dose activity, negative = inhibition, actives largely listed as inhibitors; further: potency means the concentration at half of the fitted maximal effect; on the % scale 0 is the no-effect control and ±100 the full control effect; nearly all actives have a fitted effect of over 65% in size
HepG2 tox-2 = toxic to HepG2 cells in TGF-b counterscreen; Potency, µM (titrated, usually from 46.1 µM), inactives show top-dose activity, negative = cytotoxicity, most hits filed as inhibitors; shares compounds with TGFb inhibitor; AID 720535; HepG2 CAGA-GFP viability, ATP luminescence, 18 h; cells stimulated with TGF-beta, 500 pg/mL; 27% of 1,600 active; further: potency means the concentration at half of the fitted maximal effect; on the % scale 0 is the no-effect control and ±100 the full control effect; nearly all actives have a fitted effect of over 70% in size
TGFb CCL64 inh = TGF-b inhibition, CCL64 orthogonal assay | shares compounds with TGFb inhibitor | CCL64 CAGA-GFP reporter, TGF-b stimulated, GFP fluorescence, 18 h | Potency, µM (titrated, usually from 46.1 µM), for the others: at the top dose activity, negative = inhibition, hits mostly inhibitors | AID 720536 | 41% of 1,600 active; further: potency means the concentration at half of the fitted maximal effect; nearly all actives have a fitted effect of over 65% in size
COP TGFb inh = TGF-b inhibition validated with COP promoter; shares compounds with TGFb inhibitor; HepG2 COP-GFP TGF-b reporter, GFP fluorescence, 18 h; cells stimulated by added recombinant TGF-beta; Potency, µM (doses to about 46.1 µM), inactives show at the highest dose activity, negative = inhibition, usual class: inhibitors; 3% of 1,600 active; AID 720537; further: potency means the concentration at half of the fitted maximal effect; nearly all actives have a fitted effect of over 70% in size
* hit, by the source's call; i = inactive; ? = inconclusive; · = not tested or not shown; [ ] = remark or other dose. The list is not random: actives were taken first. Their share in the collection is about 2.6%. Unless noted, the call rests on the fitted dose curve; in most records, active means well fitted curve in the direction sought with a large enough effect; inconclusive means small, poorly fitted or top-dose-only effect, or another doubt; inactive means no such curve, though single readings can be large; an effect the other way counts as inactive or inconclusive.

SMILES	Giardia kill	ATXN2 expr inh	TGFb inhibitor	HepG2 tox-1	ATXN viability	uPA surface inh	TGFb confirm	HepG2 tox-2	TGFb CCL64 inh	COP TGFb inh
O=[N+]([O-])c1ccc(N2CCN(Cc3ccccc3)CC2)c2c1no[n+]2[O-]	·	·	3.16µM*	3.55µM*	3.55µM*	·	?	4.11µM*	5.17µM*	?
CCC(=O)NC(Nc1sc2c(c1C(=O)OC)CCC2)C(Cl)(Cl)Cl (stereo not drawn)	-5.8	-16.6%	11.2µM*	9.1%	i	2.8%	20.6µM*	-10.1%	?	-27.4%
CC(C)CCNC(=O)C(c1ccco1)N(Cc1cccs1)C(=O)Cn1nnc2ccccc21 (stereo not drawn)	-7.0	3.0%	7.08µM*	17.6%	i	5.1%	?	8.9%	?	1.3%
COC(=O)[C@@H]1CCCN1S(=O)(=O)Cc1ccccc1	·	·	-4.7%	-0.2%	·	·	·	·	·	·
CC(C)C[C@@H](CN1CCCC1CN1C(=S)NC[C@@H]1Cc1ccc(O)cc1)N1C[C@H](Cc2ccc(O)cc2)N(CC2CCCCCC2)C1=S (stereo partly drawn)	34.3	?	5.62µM*	-110.6%	28.2µM*	-8.5%	20.6µM*	?	13µM*	?
O=C(c1ccc2c(c1)OCO2)N(Cc1cc2ccc(F)cc2nc1N1CCC(O)CC1)CC1CCCO1 (stereo not drawn)	·	·	·	·	i	·	·	·	·	·
CC(C)(C)c1csc(NC(=O)c2ccc(Cl)s2)n1	-21.3	12.5%	?	-1.4%	i	-6.9%	·	·	·	·
COc1ccc(C(=O)/C(C#N)=N/Nc2ccccc2[N+](=O)[O-])cc1	-11.0	-8.5%	1.12µM*	-17.6%	?	-9.7%	10.3µM*	?	?	0.7%
Cc1ccc(NC(=O)COC(=O)C2(c3ccc(Cl)cc3)CCCC2)cc1	-3.5	?	10µM*	-41.3%	?	-2.3%	?	?	?	29.4%
CC1(C)CC(C(=O)N2CCOc3ccc(CN4CCN(Cc5ccccn5)CC4)cc3C2)CCO1 (stereo not drawn)	·	·	·	·	i	·	·	·	·	·
Nc1nnnn1/N=C/C(Br)=C/c1ccccc1	-0.5	25.1µM*	3.55µM*	-30.1%	14.1µM*	-2.5%	?	?	?	33.7%
COc1ccc2nc(NC(=O)c3ccc([N+](=O)[O-])o3)sc2c1	-96.7*	21.4%	8.91µM*	-29.2%	?	-6.6%	2.31µM*	20.6µM*	11.6µM*	21.8%
Cc1ccc(S(=O)(=O)N2CCCCC2)cc1C(=O)OC1CCCCC1=O (stereo not drawn)	-24.5	9.1%	?	-14.0%	i	-2.7%	?	7.0%	11.7%	0.1%
CN(C)S(=O)(=O)c1ccc(Cl)c(NC(=O)CN2CCC(Cc3ccccc3)CC2)c1	2.9	-14.6%	?	-0.8%	i	-1.1%	13µM*	?	?	17.3%
CCOC(=O)c1ccc(NC(=O)C2(c3ccc(Cl)cc3)CCCC2)cc1	-14.1	-9.7%	?	-30.3%	i	-0.5%	·	·	·	·
N#C/C(=N\Nc1ccc(Cl)cc1)C(=O)c1ccccc1	3.5	?	?	-36.3%	?	-8.9%	·	·	·	·
COc1cc(OC)c(/C=C/c2nccc3ccccc23)c(OC)c1	·	·	?	-31.1%	·	·	·	·	·	·
COc1cc(OC)c(OC)cc1/C=C/c1cc[n+](C)c2ccccc12	·	·	-4.6%	-0.5%	·	·	·	·	·	·
O=[N+]([O-])c1ccc(Oc2ccc(S(=O)(=O)Nc3ccccc3)cc2)cc1	-14.8	-14.3%	3.4%	-23.9%	i	7.0%	·	·	·	·
O=C(Nc1cccc(C(F)(F)F)c1)Nc1ccc(N2CCCC2)c(S(=O)(=O)Nc2ccccc2Cl)c1	-5.6	?	2.82µM*	-56.1%	?	-9.9%	4.11µM*	9.2µM*	5.17µM*	99.6%
COc1cc(N2CCC(C(N)=O)CC2)ccc1Nc1nc(N)c(Cl)c(Nc2ccccc2S(=O)(=O)C(C)C)n1	·	-15.2%	·	·	·	·	·	·	·	·
Fc1ccc(-c2csc3ncnc(N4CCc5ccccc5C4)c23)cc1	6.7	-14.6%	17.8µM*	-29.9%	?	1.6%	16.4µM*	?	?	20.1%
O=C(NCC1Cc2cccc(-c3cnccn3)c2O1)c1ccc(F)c(Cl)c1 (stereo not drawn)	·	·	·	·	i	·	·	·	·	·
CCc1cc(C(=O)NCc2c(C)ncc3c2CCN(C(=O)C2=CCCC2)C3)no1	·	·	·	·	i	·	·	·	·	·
CN(C)c1ncnc2c1nnn2C1OC(CO)C(O)C1O (stereo not drawn)	·	·	0.562µM*	-68.0%	?	·	2.06µM*	?	?	19.7%
c1ccc2sc(-c3cc4c(c(OC5CCOC5)c3)OCCN(Cc3cccn3-c3nccs3)C4)nc2c1 (stereo not drawn)	·	·	·	·	i	·	·	·	·	·
Nc1ccc(/C=C/c2ccnc3ccccc23)cc1	·	·	-5.3%	-27.9%	·	·	·	·	·	·

Compound activity: PubChem, National Center for Advancing Translational Sciences (NCATS)
